From PubChem BioAssay (NCATS)
Inconclusive results are not listed. A call without a number means that no potency is given here. Active and inactive are the calls of the source. Calls follow the shape of the dose curve; as a rule, active = well fitted curve in the direction sought with a large enough effect; inconclusive = small, poorly fitted or top-dose-only effect, or another doubt; inactive = no such curve, though single readings can be large; an effect the other way counts as inactive or inconclusive.

How the values were obtained:
Furin (Homo sapiens) = Furin (Homo sapiens) (UniProt P09958); test: Furin counterscreen qHTS for Zika virus inhibitors (AID 1347149); conditions: furin enzymatic counterscreen, fluorogenic substrate; series mostly up to 114 µM; also: nearly all actives have a fitted effect of over 70% in size; also: potency is read from the fitted curve at half-maximal effect
Summary of the method: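 Counterscreen measures cleavage of 2 microM BOC-RVRR-AMC, below its ~15 microM Km, by 5 nM full-length human furin at pH 7.0 after a 15-min compound preincubation. Inhibition derives from the 15-min fluorescence increase at 37C.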

[1] = tested on: Zika virus NS2B-NS3 protease (linked construct); test: Confirmatory screen NINDS AMC qHTS for Zika virus inhibitors (AID 1347152); conditions: Purified linked NS2B-NS3, AMC substrate fluorescence; series mostly up to 110 µM; also: nearly all actives have a fitted effect of over 70% in size; also: potency is read from the fitted curve at half-maximal effect
Summary of the method: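 Purified NS2B-NS3 protease with NS2B hydrophilic domain linked to NS3 protease domain by flexible linker, 1 nM final in 10 mM Tris-HCl pH 8.0, 0.01% Tween 20. Compounds preincubated 15 min, room temperature; Bz-Nle-KRR-AMC 10 microM (Km 18.3 µM); 15-min fluorescence change, 4-parameter Hill fit.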

[2] = ZIKV-mCherry secondary qHTS for Zika virus inhibitors (AID 1347158); conditions: Vero cells, ZIKV-mCherry infection imaging, 48-72 h; series mostly up to 49.2 µM; also: top concentration of the series differs between compounds
Summary of the method: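 Read-out is percent infection: mCherry-positive Vero cells (nuclear-proximal intensity >450 RFU, 3 SD above negative controls) counted by high-content imaging of Hoechst-stained, PFA-fixed wells after 48-72 h with ZIKV-mCherry at MOI 1 and compound.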

[3] = tested on: Zika virus NS2B-NS3 protease (linked construct); test: 384 well plate NINDS Rhodamine confirmatory qHTS for Zika virus inhibitors (AID 1347164); conditions: rhodamine-110 peptide substrate fluorescence; series mostly up to 1 mM;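 also: fluorescence from protease cleavage of Ac-LKRR-rhodamine 110 substrate; potency is read from the fitted curve at half-maximal effect; nearly all actives have a fitted effect of over 65% in size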
Summary of the method: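 Linked protease at a final 5 nM, 30 nM or 60 nM was preincubated ~15 min with compounds, then given 10 microM Ac-LKRR-Rhodamine 110. Fluorescence (ex 485/em 538 nm) after 25 min in the dark at room temperature.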

[4] = Tertiary RLuc qRT-PCR qHTS assay for Zika virus inhibitors (AID 1347169); conditions: infected Vero cells, reporter luminescence, 48-72 h; series mostly up to 1.74 µM; also: top concentration of the series differs between compounds; nearly all actives have a fitted effect of over 55% in size
Summary of the method: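 Vero cells (1,000 per well) plated overnight at 37 degrees C, treated with compound in DMSO, then infected with recombinant ZIKV-RLuc (Cambodian) at MOI 1-2 for 48-72 hrs. Live-cell Renilla luciferase substrate added; luminescence read after 1-1.5 hrs.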

[5] = Confirmatory screen NINDS Rhodamine qHTS for Zika virus inhibitors (AID 1347161); conditions: purified enzyme assay, Rhodamine110 substrate fluorescence, 15 min; series mostly up to 114 µM; also: nearly all actives have a fitted effect of over 60% in size; also: potency is read from the fitted curve at half-maximal effect
Summary of the method: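 Each compound, titrated, sat 15 min with 25 nM linked protease before 1.5 microM Rhodamine110 substrate went in. Fluorescence gain over the next 15 min, in pH 8.0 Tris with Tween 20, gave Hill-fitted curves.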

[6] = tested on: Zika virus NS2B-NS3 protease (linked); test: 384 well plate NINDS AMC confirmatory qHTS for Zika virus inhibitors (AID 1347163); conditions: Recombinant NS2B-NS3 protease, Ac-VKTGKR-AMC fluorescence; series mostly up to 1 mM; also: nearly all actives have a fitted effect of over 50% in size; also: potency is read from the fitted curve at half-maximal effect
Summary of the method: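 Enzyme (5, 30 or 60 nM final) first met test compounds for ~15 min. The AMC-tagged peptide Ac-VKTGKR-AMC followed at 30 microM. Fluorescence was then recorded at 25 min and scaled against no-enzyme and no-inhibitor wells.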

[7] = tested on: Zika virus NS2B-NS3 protease (unlinked complex); test: Confirmatory screen GU AMC qHTS for Zika virus inhibitors (AID 1347153); conditions: Recombinant NS2B-NS3 protease, AMC substrate fluorescence; series mostly up to 111 µM; also: nearly all actives have a fitted effect of over 70% in size
Summary of the method: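 Compounds were preincubated 15 min at room temperature with 25 nM noncovalent NS2B-NS3 protease at pH 8.0; AMC substrate added at 10 microM and 15-min fluorescence gain (340/450 nm) converted to percent inhibition, fitted 4-parameter.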

[8] = Confirmatory screen GU Rhodamine qHTS for Zika virus inhibitors qHTS (AID 1347157); conditions: purified enzyme assay, Rhodamine110 substrate fluorescence, 15 min; series mostly up to 114 µM; also: nearly all actives have a fitted effect of over 70% in size; also: potency is read from the fitted curve at half-maximal effect
Summary of the method: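 Noncovalent NS2B hydrophilic domain/NS3 protease complex (25 nM final) in 10 mM Tris-HCl pH 8.0, 0.01% Tween 20, preincubated 15 min with compounds (up to 114 microM), then 1.5 microM Rhodamine110 substrate. Fluorescence change over 15 min fitted to 4-parameter Hill.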

Furin (Homo sapiens), sequence (P09958 whole entry, looked up): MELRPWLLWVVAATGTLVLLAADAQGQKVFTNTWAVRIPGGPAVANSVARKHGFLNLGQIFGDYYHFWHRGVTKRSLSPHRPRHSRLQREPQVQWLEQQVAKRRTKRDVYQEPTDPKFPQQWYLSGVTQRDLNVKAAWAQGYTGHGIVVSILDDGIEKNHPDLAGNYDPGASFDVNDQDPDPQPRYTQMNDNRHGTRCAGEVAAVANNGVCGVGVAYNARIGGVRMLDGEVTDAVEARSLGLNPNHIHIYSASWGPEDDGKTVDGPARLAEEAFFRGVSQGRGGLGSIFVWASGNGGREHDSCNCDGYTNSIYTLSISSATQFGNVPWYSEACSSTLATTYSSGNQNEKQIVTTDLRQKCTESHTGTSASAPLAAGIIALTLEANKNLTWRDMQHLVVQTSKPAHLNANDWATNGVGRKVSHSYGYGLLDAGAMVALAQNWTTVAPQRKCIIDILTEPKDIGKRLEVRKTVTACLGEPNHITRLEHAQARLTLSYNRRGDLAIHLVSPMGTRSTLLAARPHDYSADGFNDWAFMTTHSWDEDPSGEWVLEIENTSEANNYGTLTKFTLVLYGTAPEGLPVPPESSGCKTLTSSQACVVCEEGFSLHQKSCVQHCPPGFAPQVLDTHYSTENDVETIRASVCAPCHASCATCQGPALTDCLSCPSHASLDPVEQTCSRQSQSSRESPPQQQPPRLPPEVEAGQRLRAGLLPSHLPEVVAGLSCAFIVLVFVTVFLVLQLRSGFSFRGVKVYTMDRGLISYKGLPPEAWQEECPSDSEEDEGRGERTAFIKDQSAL

Compound | Potency (Furin (Homo sapiens)) | Potency [1] | Potency [2] | Potency [3] | Potency [4] | Potency [5] | Potency [6] | Potency [7] | Potency [8]
N#Cc1ccc(OCC2CN(Cc3c[nH]c4ccccc34)C(=O)c3c(ccnc3-c3ccc(OCC(=O)O)cc3)O2)cc1 (stereo unspecified) | inactive | inactive | inactive | 39.8 µM (active) | inactive |  |  |  | 
CC(=O)C(N=Nc1ccc(S(=O)(=O)Nc2ccccn2)cc1)C(=O)Nc1ccc(Cl)cc1 (stereo unspecified) | inactive | 44.7 µM (active) | inactive | 25.1 µM (active) | inactive | 20 µM (active) | 22.4 µM (active) |  | 
Cc1ncccc1OCC1CN(Cc2cccc(C(F)(F)F)c2)C(=O)c2c(ccnc2-c2ccc(OCC(=O)O)cc2)O1 (stereo unspecified) | inactive | inactive |  |  | inactive |  |  | inactive | 
CS(=O)(=O)c1ccc(Nc2ccc3c(c2)OCO3)c([N+](=O)[O-])c1 | inactive | inactive |  |  | inactive |  |  | inactive | 
CCOC(=O)c1ccc(NC(=O)c2ccc3c(c2)CCN3S(=O)(=O)c2ccc(Cl)cc2)cc1 | inactive |  |  |  |  | inactive |  |  | inactive
CC(NC(=O)C1CCN(S(=O)(=O)c2ccc3nc4c(c(C(=O)O)c3c2)CCCC4)CC1)c1ccccc1 (stereo unspecified) | inactive |  |  |  | inactive | inactive |  |  | inactive
O=c1oc2ccccc2cc1-c1nnc(Nc2ccc(Cl)cc2Cl)s1 | inactive |  |  |  | inactive | 15.8 µM (active) | 50.1 µM (active) |  | 31.6 µM (active)
O=C(O)c1ccc(NC(=O)c2cn(-c3ccccc3)nc2-c2ccc(Br)cc2)cc1 | inactive |  |  | 35.5 µM (active) |  | 6.31 µM (active) | 44.7 µM (active) |  | 8.91 µM (active)
Cc1c(Cl)cccc1NS(=O)(=O)c1ccc(NS(=O)(=O)c2ccc3c(c2)OCCO3)cc1 | inactive |  |  | 39.8 µM (active) |  | 25.1 µM (active) | 141 µM (active) |  | 44.7 µM (active)
O=C(O)c1cc(-n2c(/C=C\c3ccc(F)cc3)nc3ccccc3c2=O)ccc1Cl | inactive |  | inactive | 141 µM (active) | inactive |  | 200 µM (active) |  | 39.8 µM (active)
O=c1oc2cc(O)ccc2cc1-c1nc(-c2ccc(Cl)c(Cl)c2)cs1 | inactive |  | inactive |  | inactive |  | inactive |  | 11.2 µM (active)
Cc1cn2c(=O)cc(COC(=O)c3ccc(NC(=O)c4ccc(C(C)(C)C)cc4)cc3)nc2s1 | 46.9 µM (active) |  |  |  | inactive | inactive |  |  | inactive
O=C(Nc1cccc(C(=O)OCc2cc(=O)n3nc(C4CC4)sc3n2)c1)c1cccc(F)c1 | 41.8 µM (active) |  | inactive | 17.8 µM (active) | inactive | 25.1 µM (active) |  |  | 50.1 µM (active)
COC(=O)c1ccc(C(=O)Nc2ccc(-c3nc4cc(NC(=O)c5ccc(C(=O)OC)cc5)ccc4o3)cc2)cc1 | inactive |  |  |  | inactive | inactive |  |  | inactive
O=c1oc2ccc3ccccc3c2cc1-c1nnc(Nc2ccc(Cl)cc2Cl)s1 | inactive |  |  |  | inactive | inactive |  |  | inactive
